Each structure is given as a SMILES string. Records with an inconclusive call do not appear. Active and inactive are the calls of the source. Unless noted, the call rests on the fitted dose curve.

In assay [1] the target is Bile acid receptor (Homo sapiens) (UniProt Q96RI1). Kind of assay: qHTS assay for small molecule antagonists of farnesoid X receptor signaling (AID 588526). Further: on the % scale 0 is the no-effect control and ±100 the full control effect. In a few lines: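 Concentration-response titrations were fitted to the Hill equation for half-maximal inhibition and maximal response, with data normalised to 50 uM chenodeoxycholic acid and DMSO control wells. Cells: FXR-UAS-bla HEK293T, dialyzed FBS.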
Chain of Bile acid receptor (Homo sapiens) (Q96RI1 whole entry, looked up): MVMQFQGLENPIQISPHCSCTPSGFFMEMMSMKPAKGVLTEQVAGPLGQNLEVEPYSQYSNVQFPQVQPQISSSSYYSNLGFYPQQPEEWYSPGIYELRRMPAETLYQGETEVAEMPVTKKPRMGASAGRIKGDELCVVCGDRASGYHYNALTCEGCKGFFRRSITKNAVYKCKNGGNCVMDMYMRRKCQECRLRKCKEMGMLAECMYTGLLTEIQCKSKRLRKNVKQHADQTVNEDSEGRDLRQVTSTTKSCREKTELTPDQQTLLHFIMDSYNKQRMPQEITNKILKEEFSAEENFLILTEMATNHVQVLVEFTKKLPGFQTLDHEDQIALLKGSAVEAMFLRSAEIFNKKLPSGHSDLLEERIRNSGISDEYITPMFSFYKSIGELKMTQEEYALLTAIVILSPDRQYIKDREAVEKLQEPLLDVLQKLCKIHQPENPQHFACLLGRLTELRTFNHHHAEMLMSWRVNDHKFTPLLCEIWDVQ
On the technique in general: qHTS replaces the single test concentration by a dilution series.

The target in assay [2] is Glucocorticoid receptor (Homo sapiens) (UniProt P04150). Briefly: qHTS assay for small molecule agonists of glucocorticoid receptor signaling (AID 588532; active means well fitted curve in the direction sought with a large enough effect in the signal ratio, with a control signal flat; the % refers to the signal ratio;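 further: 100% = dexamethasone at 0.1 µM and 0% = DMSO only wells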). Particulars: HeLa MMTV-bla, beta-lactamase ratio, agonist, 18 h; stronger effect = higher value; percent of dexamethasone control, DMSO zero. In a few lines:
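Titration series, up to 92 uM, applied to GRE-bla HeLa cells for 18 h at 37 C. Detection by CCF4 FRET substrate after 2 h at RT.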

Assay [3] in a line: qHTS assay for small molecule antagonists of peroxisome proliferator-activated receptor delta signaling (AID 588535; active means well fitted inhibition curve with a large enough effect in the signal ratio, with a control signal flat, not every such curve was filed as active; the % refers to the signal ratio;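 on max response: cells co-treated with a PPAR-delta agonist as stimulator during compound exposure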). Particulars: HEK293T PPARd-UAS-bla, beta-lactamase FRET ratio, 18 h; 460 nm channel. In a few lines: (§1)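 Compounds tested in titration on PPAR-delta-UAS-bla HEK293T cells grown in charcoal/dextran-stripped serum (2%); beta-lactamase activity read via CCF4 emission at 460 and 530 nm.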

Assay [4] has as its target Peroxisome proliferator-activated receptor gamma (Homo sapiens) (UniProt P37231). Kind of assay: qHTS assay for small molecule agonists of peroxisome proliferator-activated receptor gamma signaling (AID 588536; active means well fitted curve in the direction sought with a large enough effect in the signal ratio, with a control signal flat, not every such curve was filed as active; the % refers to the signal ratio;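 further: 0% = DMSO basal wells and 100% = rosiglitazone at 2 µM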). In a few lines:
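Beta-lactamase reporter read-out: CCF4 fluorescence (ex 405, em 460/530 nm) after 2 h at RT. HEK293 GeneBLAzer cells were treated for 16 h at 37 C. Hill fits gave EC50 and efficacy versus 2 uM rosiglitazone (100%) and DMSO (0%).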

Assay [5] in a line: qHTS assay for small molecule agonists of retinoid X receptor alpha signaling (AID 588544).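 On activation: 0% = DMSO basal wells and 100% = reference agonist.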 Particulars: HEK293T RXRa-UAS-bla, beta-lactamase reporter, 18 h; 530 nm emission.
Assay [6] concerns the target Retinoic acid receptor RXR-alpha (Homo sapiens) (UniProt P19793). The description is as above.
Assay [7] concerns the target Thyroid hormone receptor beta (Homo sapiens) (UniProt P10828). Kind of assay: qHTS assay for small molecule agonists of thyroid hormone receptor beta signaling (AID 588545). The essentials: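 In this cell-based screen, titrated compounds act on HEK 293 cells held in medium with 2% charcoal/dextran FBS, NEAA and pyruvate for 18 hrs at 37 C. Responses are expressed relative to T3 (10 nM) as 100% and basal DMSO as 0%.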

Assay [8] can be described thus: qHTS assay for small molecule antagonists of retinoid X receptor alpha signaling (AID 588546; active means well fitted inhibition curve with a large enough effect in the signal ratio, with a control signal flat, not every such curve was filed as active; the % refers to the signal ratio;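 further: cells stimulated with 9-cis-retinoic acid as agonist; on the % scale 0 is the no-effect control and ±100 the full control effect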). The conditions noted are these: HEK293T RXRa-UAS-bla, beta-lactamase ratio, antagonist mode; measured here: W530 green channel, cytotoxicity proxy. The essentials:
(§2)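 Beta-lactamase reporter inhibition, read as CCF4 fluorescence ratio (ex 405, em 460/530 nm) after 2 h at RT. HEK293T UAS-bla cells, 2500/well, were stimulated with 9-cis-RA at 500 or 100 nM final alongside test compound for 18 h at 37 C.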

Assay [9] addresses Retinoic acid receptor RXR-alpha (Homo sapiens) (UniProt P19793). Described as above. The conditions noted are these: HEK293T RXRa-UAS-bla, beta-lactamase ratio, antagonist mode. In a few lines: as §2
Assay [10] deals with Thyroid hormone receptor beta (Homo sapiens) (UniProt P10828). Briefly: qHTS assay for small molecule antagonists of thyroid hormone receptor beta signaling (AID 588547; active means well fitted inhibition curve with a large enough effect in the signal ratio, with a control signal flat, not every such curve was filed as active; the % refers to the signal ratio;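 further: cells stimulated with 0.4 nM T3 agonist during compound exposure; series mostly up to about 77 µM; on the % scale 0 is the no-effect control and ±100 the full control effect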). Particulars: TR-UAS-bla HEK293, beta-lactamase ratio, antagonist mode, 18 h. The essentials:
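TR-UAS-bla GripTite HEK293 cells in 2% charcoal/dextran FBS medium were preincubated 4 h at 37 C, given compound (0.59 nM to 92 uM) plus 0.4 nM T3 (final) for 18 h, then CCF4 for 2 h at RT; Hill fit gave IC50.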

Assay [11] addresses Voltage-gated inwardly rectifying potassium channel KCNH2 (Homo sapiens) (UniProt Q12809). Kind of assay: qHTS Assay for Small Molecule Inhibitors of the Human hERG Channel Activity (AID 588834; active means well fitted inhibition curve with a large enough effect;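 further: top concentration of the series differs between compounds; on the % scale 0 is the no-effect control and ±100 the full control effect; lower thallium flux fluorescence means stronger hERG block; nearly all actives have a fitted effect of over 50% in size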). The essentials: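 In hERG-transduced U2OS cells, dye-loaded for 1 hr at room temperature in dark, test compounds incubated 10 min at 37 °C before thallium stimulation. AC50 values derived by Hill modelling of concentration-response.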

Assay [12] can be described thus: qHTS assay for small molecule agonists of the antioxidant response element (ARE) signaling pathway (AID 651741; active means well fitted activation curve with a large enough effect in the signal ratio; the % refers to the signal ratio; further: % of control where 0% means no effect). In a few lines: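 Beta-lactamase reporter expression driven by the antioxidant response element in HepG2 cells was detected by fluorescence with LiveBLAzer B/G FRET substrate (2 h, room temperature) following 16 h compound treatment at 37 C.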
Assay [13] in a line: qHTS assay for small molecule activators of the nuclear factor-kappa B (NF-kB) signaling pathway (AID 651749; active means well fitted activation curve with a large enough effect in the signal ratio; the % refers to the signal ratio; further: series mostly up to about 77 µM; % of control where 0% means no effect). The conditions noted are these: NF-kB-bla ME-180 cells, beta-lactamase FRET ratio, 16 h; stronger effect = higher value. The essentials:
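Beta-lactamase reporter expression, controlled by NF-kB response elements in ME-180 cells, was quantified fluorometrically via FRET disruption; cells at 2,000/well had been incubated with 23 nL test compound for 16 hr.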

The target of assay [14] is Glucocorticoid receptor (Homo sapiens) (UniProt P04150). Briefly: qHTS assay for small molecule antagonists of glucocorticoid receptor signaling (AID 588533; active means well fitted inhibition curve with a large enough effect in the signal ratio, with a control signal flat, not every such curve was filed as active; the % refers to the signal ratio;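 further: cells stimulated with 2 nM dexamethasone as agonist; on the % scale 0 is the no-effect control and ±100 the full control effect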). In a few lines:
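Antagonist-mode qHTS: compound titrations added to GRE-bla HeLa cells, then dexamethasone 2 nM final; 18 h, 37 C. CCF4 FRET fluorescence normalized to dexamethasone and DMSO; IC50 from Hill fit.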

Assay [15] addresses Peroxisome proliferator-activated receptor gamma (Homo sapiens) (UniProt P37231). Kind of assay: qHTS assay for small molecule antagonists of peroxisome proliferator-activated receptor gamma signaling (AID 588537; active means well fitted inhibition curve with a large enough effect in the signal ratio, with a control signal flat, not every such curve was filed as active; the % refers to the signal ratio;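 further: reporter cells co-stimulated with 50 nM rosiglitazone agonist during compound treatment; % of control where 0% means no effect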). The essentials: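 HEK293 cells, PPAR-gamma-UAS-bla, 3000/well. Pre-incubation 6-6.5 h, 37 C. Compound titration with rosiglitazone 50 nM final, 16 h. CCF4 dye, 2 h RT, dual-emission fluorescence.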

In assay [16] the target is Vitamin D3 receptor (Homo sapiens) (UniProt P11473). Briefly: qHTS assay for small molecule antagonists of vitamin D receptor signaling (AID 588541). The essentials: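 VDR-UAS-bla HEK293T cells (2000/well, 2% charcoal-stripped FBS) were treated with titrated compounds plus 1-alpha,25-dihydroxyvitamin D3 (50 nM or 3 nM final) for 16 h at 37 C. CCF4 beta-lactamase fluorescence was read; Hill fits gave IC50.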
Chain of Vitamin D3 receptor (Homo sapiens) (P11473 whole entry, looked up): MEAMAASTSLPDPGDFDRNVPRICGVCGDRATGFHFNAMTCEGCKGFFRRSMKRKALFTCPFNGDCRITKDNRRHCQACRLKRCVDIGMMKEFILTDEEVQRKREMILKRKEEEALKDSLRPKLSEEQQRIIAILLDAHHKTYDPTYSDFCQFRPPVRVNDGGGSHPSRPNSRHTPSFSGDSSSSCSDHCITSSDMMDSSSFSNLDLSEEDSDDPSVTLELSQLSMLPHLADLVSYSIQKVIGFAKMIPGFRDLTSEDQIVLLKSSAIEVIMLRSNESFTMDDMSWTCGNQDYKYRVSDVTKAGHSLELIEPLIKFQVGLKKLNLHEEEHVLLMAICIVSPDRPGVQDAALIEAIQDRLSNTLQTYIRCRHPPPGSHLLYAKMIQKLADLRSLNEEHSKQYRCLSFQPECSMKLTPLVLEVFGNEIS

The target is the same in assay [17]. Briefly: qHTS assay for small molecule agonists of vitamin D receptor signaling (AID 588543).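 Further: 0% = DMSO basal and 100% = reference agonist control.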 In a few lines:
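GeneBLAzer VDR-UAS-bla HEK293T cells in 2% charcoal-stripped FBS medium were dosed with compound titrations for 16 h at 37 °C; CCF4 β-lactamase readout (405 nm ex, 460/530 nm em). EC50 and efficacy from Hill fits, normalized to 50 nM calcitriol (100%) and DMSO (0%).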

Assay [18] is described as follows: qHTS assay for small molecule activators of the p53 signaling pathway (AID 651743; active means well fitted activation curve with a large enough effect in the signal ratio, not every such curve was filed as active; the % refers to the signal ratio; further: series mostly up to about 92 µM; % of control where 0% means no effect). The conditions noted are these: HCT-116 p53RE-bla, beta-lactamase FRET ratio, 16 h; stronger effect = higher value. The essentials: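 Here HCT-116 cells with an integrated p53-responsive beta-lactamase gene were incubated with compounds (16 hours, 37 C) after a 5-hour plating period; beta-lactamase activity was detected as fluorescence intensity via B/G FRET substrate.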

Assay [19] concerns the target Peroxisome proliferator-activated receptor delta (Homo sapiens) (UniProt Q03181). Briefly: qHTS assay for small molecule antagonists of peroxisome proliferator-activated receptor delta signaling (AID 588535).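 On max response: cells co-treated with a PPAR-delta agonist as stimulator during compound exposure.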 The essentials: as §1

Chain of Glucocorticoid receptor (Homo sapiens) (P04150 whole entry, looked up): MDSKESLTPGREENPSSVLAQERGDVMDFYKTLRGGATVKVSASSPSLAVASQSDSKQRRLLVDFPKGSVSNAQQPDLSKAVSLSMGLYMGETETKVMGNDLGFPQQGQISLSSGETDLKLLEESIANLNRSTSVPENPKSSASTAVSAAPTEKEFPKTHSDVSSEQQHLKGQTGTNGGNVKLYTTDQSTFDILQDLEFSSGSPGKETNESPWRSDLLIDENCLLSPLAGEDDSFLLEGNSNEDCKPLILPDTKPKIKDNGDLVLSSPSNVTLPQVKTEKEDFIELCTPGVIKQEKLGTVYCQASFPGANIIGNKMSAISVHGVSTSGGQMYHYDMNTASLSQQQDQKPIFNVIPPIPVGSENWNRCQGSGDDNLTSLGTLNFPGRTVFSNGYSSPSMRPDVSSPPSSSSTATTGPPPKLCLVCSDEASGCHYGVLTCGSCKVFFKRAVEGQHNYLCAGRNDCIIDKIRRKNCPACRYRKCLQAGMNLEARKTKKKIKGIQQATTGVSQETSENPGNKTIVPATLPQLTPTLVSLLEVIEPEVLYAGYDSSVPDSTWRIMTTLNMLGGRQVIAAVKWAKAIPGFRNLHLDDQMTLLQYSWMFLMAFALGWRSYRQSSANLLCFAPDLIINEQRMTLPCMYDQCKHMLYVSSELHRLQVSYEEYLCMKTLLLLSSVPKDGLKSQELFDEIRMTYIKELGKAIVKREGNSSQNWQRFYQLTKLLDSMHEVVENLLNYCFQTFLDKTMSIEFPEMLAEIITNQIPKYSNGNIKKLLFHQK
Chain of Thyroid hormone receptor beta (Homo sapiens) (P10828 whole entry, looked up): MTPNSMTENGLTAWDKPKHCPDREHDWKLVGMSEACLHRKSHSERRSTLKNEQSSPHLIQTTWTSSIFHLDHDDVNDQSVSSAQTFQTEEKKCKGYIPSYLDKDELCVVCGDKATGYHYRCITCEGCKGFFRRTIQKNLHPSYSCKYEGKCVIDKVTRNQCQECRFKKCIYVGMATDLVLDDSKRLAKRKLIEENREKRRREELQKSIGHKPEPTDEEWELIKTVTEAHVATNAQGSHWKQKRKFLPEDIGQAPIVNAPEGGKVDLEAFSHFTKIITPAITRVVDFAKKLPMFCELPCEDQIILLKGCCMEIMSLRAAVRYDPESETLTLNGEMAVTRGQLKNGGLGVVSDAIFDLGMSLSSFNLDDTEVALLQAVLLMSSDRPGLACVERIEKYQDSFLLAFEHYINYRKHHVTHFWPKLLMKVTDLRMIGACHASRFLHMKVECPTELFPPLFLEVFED
Chain of Peroxisome proliferator-activated receptor gamma (Homo sapiens) (P37231 whole entry, looked up): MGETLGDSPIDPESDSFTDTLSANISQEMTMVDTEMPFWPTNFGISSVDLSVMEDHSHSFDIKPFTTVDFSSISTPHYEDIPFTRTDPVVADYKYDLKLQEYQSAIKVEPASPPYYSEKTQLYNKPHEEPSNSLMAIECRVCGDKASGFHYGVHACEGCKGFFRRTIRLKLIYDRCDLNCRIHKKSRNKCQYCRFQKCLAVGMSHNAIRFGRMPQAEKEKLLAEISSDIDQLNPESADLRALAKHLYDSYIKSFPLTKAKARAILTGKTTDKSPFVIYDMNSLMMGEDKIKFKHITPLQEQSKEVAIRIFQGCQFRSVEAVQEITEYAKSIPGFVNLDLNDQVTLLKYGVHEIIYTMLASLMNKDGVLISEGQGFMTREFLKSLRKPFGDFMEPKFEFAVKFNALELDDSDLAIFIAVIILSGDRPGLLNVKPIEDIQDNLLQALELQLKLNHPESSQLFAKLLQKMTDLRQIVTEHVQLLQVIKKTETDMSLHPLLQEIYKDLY
Chain of Voltage-gated inwardly rectifying potassium channel KCNH2 (Homo sapiens) (Q12809 whole entry, looked up): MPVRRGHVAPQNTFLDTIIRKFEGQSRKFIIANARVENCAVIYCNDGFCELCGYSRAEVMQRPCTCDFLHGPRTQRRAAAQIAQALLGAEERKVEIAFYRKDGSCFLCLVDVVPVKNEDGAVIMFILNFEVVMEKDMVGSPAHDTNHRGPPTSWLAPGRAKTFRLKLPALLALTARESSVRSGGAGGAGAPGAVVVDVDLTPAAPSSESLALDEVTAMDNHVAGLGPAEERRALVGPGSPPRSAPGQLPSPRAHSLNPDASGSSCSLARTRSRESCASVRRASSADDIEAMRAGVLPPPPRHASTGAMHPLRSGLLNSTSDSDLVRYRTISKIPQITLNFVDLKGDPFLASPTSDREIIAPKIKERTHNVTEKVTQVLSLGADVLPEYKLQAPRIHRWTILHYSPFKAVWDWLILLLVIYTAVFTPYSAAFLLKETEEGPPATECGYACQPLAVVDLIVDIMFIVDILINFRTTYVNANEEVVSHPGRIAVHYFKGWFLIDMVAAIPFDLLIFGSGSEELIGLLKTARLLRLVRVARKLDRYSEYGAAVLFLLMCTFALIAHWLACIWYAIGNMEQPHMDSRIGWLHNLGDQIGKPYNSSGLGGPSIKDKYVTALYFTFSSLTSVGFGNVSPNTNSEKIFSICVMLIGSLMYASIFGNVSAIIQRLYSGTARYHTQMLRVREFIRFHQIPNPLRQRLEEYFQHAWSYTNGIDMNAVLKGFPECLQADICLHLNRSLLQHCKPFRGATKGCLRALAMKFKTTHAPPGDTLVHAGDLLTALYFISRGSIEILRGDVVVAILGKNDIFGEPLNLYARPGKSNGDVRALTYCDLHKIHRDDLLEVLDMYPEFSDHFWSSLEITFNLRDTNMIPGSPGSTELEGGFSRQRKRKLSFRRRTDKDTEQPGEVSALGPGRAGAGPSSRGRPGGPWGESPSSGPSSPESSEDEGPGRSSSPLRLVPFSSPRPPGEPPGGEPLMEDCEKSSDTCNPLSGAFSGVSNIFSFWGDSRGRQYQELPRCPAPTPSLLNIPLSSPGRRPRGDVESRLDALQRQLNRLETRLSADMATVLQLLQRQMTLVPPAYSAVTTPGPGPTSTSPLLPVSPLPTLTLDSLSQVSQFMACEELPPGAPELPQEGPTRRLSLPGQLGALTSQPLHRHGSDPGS
Chain of Retinoic acid receptor RXR-alpha (Homo sapiens) (P19793 whole entry, looked up): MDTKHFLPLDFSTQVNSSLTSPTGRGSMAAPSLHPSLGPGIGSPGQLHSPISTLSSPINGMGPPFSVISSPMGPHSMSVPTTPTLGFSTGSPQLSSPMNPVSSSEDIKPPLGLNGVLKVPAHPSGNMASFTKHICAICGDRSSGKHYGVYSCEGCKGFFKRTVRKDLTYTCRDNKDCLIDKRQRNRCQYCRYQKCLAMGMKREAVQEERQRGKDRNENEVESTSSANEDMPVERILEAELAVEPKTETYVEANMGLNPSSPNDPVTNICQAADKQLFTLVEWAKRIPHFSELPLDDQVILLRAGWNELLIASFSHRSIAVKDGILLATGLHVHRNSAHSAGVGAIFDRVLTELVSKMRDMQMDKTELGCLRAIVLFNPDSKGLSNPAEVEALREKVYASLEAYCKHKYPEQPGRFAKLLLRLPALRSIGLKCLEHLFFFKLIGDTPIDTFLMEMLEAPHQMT
Chain of Peroxisome proliferator-activated receptor delta (Homo sapiens) (Q03181 whole entry, looked up): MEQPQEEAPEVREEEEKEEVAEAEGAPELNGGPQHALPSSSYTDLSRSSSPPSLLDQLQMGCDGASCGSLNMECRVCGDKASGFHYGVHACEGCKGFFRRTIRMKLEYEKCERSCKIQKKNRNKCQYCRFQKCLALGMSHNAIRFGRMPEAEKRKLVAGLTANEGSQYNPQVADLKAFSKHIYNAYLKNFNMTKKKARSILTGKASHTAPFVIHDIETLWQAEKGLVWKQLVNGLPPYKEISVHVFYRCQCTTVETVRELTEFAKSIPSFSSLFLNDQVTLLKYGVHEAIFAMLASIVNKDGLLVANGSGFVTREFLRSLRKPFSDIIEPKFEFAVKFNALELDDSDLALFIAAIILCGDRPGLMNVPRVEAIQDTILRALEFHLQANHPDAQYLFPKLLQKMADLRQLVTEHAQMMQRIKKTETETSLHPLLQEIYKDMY

Take `CCC(C)(C)OC`: the compound was called inactive in assay [1], in assay [4], in assay [6] and in assay [7]. Further, the activation in [2] is -0.431% (inactive); in assay [13], -0.279% (inactive). Further, the max response in assay [3] was 12.9%; in [5], 10.3%; in [8] it was -18.1%; in assay [9], 17% (inactive). Further, the activity change % (negative = inhibition) in assay [10] is -6.68% (inactive). For the same compound, the Potency result in assay [11] and in assay [12] was “inactive” each time.
Turning to `CN(C)CCCNCCCN`, the call in assay [1], in assay [14], in assay [4], in [15], in assay [16] and in assay [17] was inactive. The activation in assay [2] is -1.86% (inactive); in assay [18], -2.59% (inactive). The max response in assay [3] is -8.47%; in assay [5] it was -7.09%; in assay [8], -5.37%; in assay [9], 0.789% (inactive). Besides, in [11], the Potency result was “inactive”.
On to `O=[N+]([O-])c1ccc(NCCO)c(OCCO)c1`, for which the result in assay [1], in assay [14], in assay [4], in assay [16], in assay [17] and in assay [6] was inactive. Further, the call in assay [7] was inactive. In addition, the results for the activation in assay [2] and in assay [18] were 5.48% (inactive) and -3% (inactive), respectively. Moreover, the max response was 15.8% in [3], 4.58% in [5], -6.21% in assay [8] and -6.4% (inactive) in [9]. Further, the activity change % (negative = inhibition) in [10] was -13.2% (inactive). The Potency entry in assay [11] was “inactive”.
`FC(F)(F)c1ccccc1Cl`: the outcome in assay [1], in [4], in assay [15], in assay [16], in [17] and in [6] was inactive. In addition, in assay [7], the compound was classed as inactive. Moreover, the figures for the activation in [2], in [18] and in assay [13] were 6.11% (inactive), 1.57% (inactive) and -0.494% (inactive), respectively. In addition, the max response is 25.6% in assay [3], -12.9% in assay [5], -4.91% in [8] and -5% (inactive) in assay [9]. The Potency result in [19], in [11] and in [12] was “inactive” each time.
On to `CC(=O)Nc1cccc(N)c1`, for which the compound was classed as inactive in assay [1], in assay [14], in assay [4], in assay [16], in assay [17] and in [6]. Also, the compound was classed as inactive in assay [7]. For the same compound, the activation was -4.95% (inactive) in [2], 1.81% (inactive) in assay [18] and 0.511% (inactive) in assay [13]. Moreover, the max response was 38.5% in [3], -8.93% in assay [5] and -0.371% in [8]. Moreover, the Potency entry in assay [19] is “inactive”. Further, the activity change % (negative = inhibition) in assay [10] was -3.78% (inactive).
On to `O=C(O)c1ccc(CO)o1`, for which the compound was called inactive in assay [1], in assay [14], in [4], in assay [16], in [17] and in assay [6]. For the same compound, the call in assay [7] was inactive. The activation in assay [2] is -2.95% (inactive); in [18] it was -2.63% (inactive); in [13] it was 0.608% (inactive). The max response in assay [5] was -7.5%; in assay [8], -4.49%. Besides, the activity change % (negative = inhibition) in assay [10] is -7.49% (inactive). The Potency entry in assay [11] is “inactive”.
Turning to `CCCCC(CC)CO` (stereo not given), the compound was called inactive in [1], in assay [14], in assay [4], in [16], in assay [17] and in assay [6]. The result in assay [7] was inactive. The results for the activation in [2], in [18] and in assay [13] were -4.31% (inactive), -4.64% (inactive) and -1.43% (inactive), respectively. In addition, the max response in [3] is -4.39%; in assay [5], -6.11%; in assay [8], -1.2%; in assay [9], 16% (inactive). Further, the activity change % (negative = inhibition) in [10] was -6.25% (inactive). In addition, the Potency entry in assay [11] and in [12] was “inactive” in each case.
As to `CCCCCCCN`, the call in [1], in assay [14], in [4], in assay [15], in [16] and in assay [17] was inactive. Also, the call in [6] and in assay [7] was inactive. For the same compound, the results for the activation in assay [2] and in assay [18] were 4.22% (inactive) and -0.0412% (inactive), respectively. Besides, the max response in assay [3] is 31.2%; in assay [5], -16.2%; in assay [8], 3.38%; in assay [9], -5.49% (inactive). The activity change % (negative = inhibition) in assay [10] was 3.05% (inactive). Besides, the Potency result in assay [11] is “inactive”.

The record behind these values is PubChem BioAssay (NCATS).
